Assay [1] addresses Thyrotropin receptor (Homo sapiens) (UniProt P16473). Put plainly: qHTS assay to identify small molecule agonists of the thyroid stimulating hormone receptor (TSHR) signaling pathway (AID 1224843). Also: nearly all actives have a fitted effect of over 45% in size. A digest of the protocol: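 HEK293 cells stably bearing the thyrotropin receptor were plated at 800 cells/well and challenged with compound (30 min, RT). Accumulated cAMP was quantified via cAMP-d2 competing for cryptate-tagged antibody.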
For orientation: In qHTS, concentration-response curves come from the screen itself.

Assay [2] in a line: qHTS assay to identify small molecule agonists of the hypoxia (HIF-1) signaling pathway - cell viability counter screen (AID 1224844). Also: nearly all actives have a fitted effect of over 50% in size. In short, it runs like this:
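HRE-bla ME-180 cells, 2,000/well in 0.5% dialyzed FBS medium, treated 17 h at 37C with compounds. Viability read in the same wells as the bla reporter, by CellTiter-Glo luminescence after 30 min at room temperature.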

A short description of assay [3]: qHTS assay to identify small molecule agonists of H2AX (AID 1224845; active = well fitted activation curve with a large enough effect in the signal ratio in the repeat runs, not every such curve was filed as active; the % refers to the signal ratio). A digest of the protocol:
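Phospho-H2AX Ser139 measured by HTRF (ex 320 nm; em 665 and 620 nm) after 24 hr antibody incubation. Compounds, 15 concentrations, 0.76% DMSO, were applied to CHO-K1 cells for 3hr at 37C before lysis.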

Assay [4] can be described thus: qHTS assay to identify small molecule agonists of the hypoxia (HIF-1) signaling pathway (AID 1224846; active = well fitted activation curve with a large enough effect in the signal ratio in the repeat runs, not every such curve was filed as active; the % refers to the signal ratio). A digest of the protocol: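 HRE-bla ME-180 beta-lactamase reporter cells in medium with 0.5% dialyzed FBS, pre-incubated 5 h then exposed to compounds 17 h at 37C, 5% CO2; reporter induction read with CCF4-AM FRET substrate.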
The nature of assay [5]: qHTS assay to identify small molecule agonists of H2AX - cell viability counter screen (AID 1224847). Also: top concentration of the series differs between compounds; nearly all actives have a fitted effect of over 30% in size. A digest of the protocol:
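Cytotoxicity counter screen in wild-type CHO-K1 cells: a 3 hr compound treatment at 37C across 15 concentrations, followed by CellTiter-Glo luminescence to gauge viable cells.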

Assay [6] is described as follows: qHTS assay to identify small molecule agonists of the estrogen related receptor (ERR) signaling pathway from Tox21 library (AID 1224849). Also: nearly all actives have a fitted effect of over 15% in size. The following applies: ERR reporter cell line, ONE-Glo luciferase, 18 h; at 92.4 µM (top of the series) unless noted. A digest of the protocol:
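ERR reporter cells (NTP line) pre-incubated 6 hours at 37 C, then exposed to compounds for 18 hours at 37 C. ONE-Glo luciferase luminescence was read after 30 minutes at room temperature.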

Assay [7] can be described thus: qHTS RealTime-Glo MT Cell Viability Assay in HepG2 cells - 24 hour (AID 1224867; active = well fitted curve in the direction sought with a large enough effect in the repeat runs; an effect the other way counts as inactive or inconclusive; also: nearly all actives have a fitted effect of over 50% in size). In short, it runs like this: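 HepG2 cells were seeded at 600 cells/well together with NanoLuc luciferase and a cell-permeant prosubstrate, preincubated 5 h at 37 C/5% CO2, then pin-dosed with compounds in DMSO. Nonlytic luminescence from viable cells was read at each time point.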
A short description of assay [8]: A CellTox Green Cytotoxicity Assay to monitor cytotoxicity in HEK293 cells - 0 hour (AID 1224869; active = well fitted curve in the direction sought with a large enough effect in the repeat runs; an effect the other way counts as inactive or inconclusive; also: nearly all actives have a fitted effect of over 50% in size). In short, it runs like this:
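HEK293 cells, 600/well, were preincubated 5 hours and then exposed to compounds at 37 C for up to 40 hours. A cell-impermeant cyanine dye staining dead-cell DNA was read by fluorescence at 0, 8, 16, 24, 32 and 40 h time points.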

A short description of assay [9]: qHTS assay to identify small molecule antagonists of the estrogen related receptor (ERR) signaling pathway from Tox21 library (AID 1224848; active = well fitted curve in the direction sought with a large enough effect in the repeat runs; an effect the other way counts as inactive or inconclusive; also: nearly all actives have a fitted effect of over 50% in size; also: potency is read from the fitted curve at half-maximal effect). A digest of the protocol:
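Reading was by luminescence 30 min after ONE-Glo addition. Before that, ERR cells at 2,000 per well had rested 6 h at 37 C/5% CO2 and then received pin-tooled compounds in DMSO for 18 h at 37 C.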

The nature of assay [10]: qHTS RealTime-Glo MT Cell Viability Assay in HEK293 cells - 32 hour (AID 1224868; active = well fitted curve in the direction sought with a large enough effect in the repeat runs; an effect the other way counts as inactive or inconclusive; also: nearly all actives have a fitted effect of over 50% in size; also: potency is read from the fitted curve at half-maximal effect). In short, it runs like this:
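HEK293 cells were seeded at 600 cells/well together with NanoLuc luciferase and cell-permeant prosubstrate, preincubated 5 h at 37 C/5% CO2, then given compound in DMSO by pintool. Luminescence from viable-cell prosubstrate reduction was read repeatedly over 40 h.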

The values that follow come from PubChem BioAssay (Tox21).

Structures are written as SMILES. Unmarked numbers belong to inactive results. Inconclusive results are not listed. Active and inactive are the calls of the source. Unless noted, calls follow the shape of the full dose curve.
% is scaled to controls: 0 for no effect and ±100 for the full control effect.

Chain of Thyrotropin receptor (Homo sapiens) (P16473 whole entry, looked up): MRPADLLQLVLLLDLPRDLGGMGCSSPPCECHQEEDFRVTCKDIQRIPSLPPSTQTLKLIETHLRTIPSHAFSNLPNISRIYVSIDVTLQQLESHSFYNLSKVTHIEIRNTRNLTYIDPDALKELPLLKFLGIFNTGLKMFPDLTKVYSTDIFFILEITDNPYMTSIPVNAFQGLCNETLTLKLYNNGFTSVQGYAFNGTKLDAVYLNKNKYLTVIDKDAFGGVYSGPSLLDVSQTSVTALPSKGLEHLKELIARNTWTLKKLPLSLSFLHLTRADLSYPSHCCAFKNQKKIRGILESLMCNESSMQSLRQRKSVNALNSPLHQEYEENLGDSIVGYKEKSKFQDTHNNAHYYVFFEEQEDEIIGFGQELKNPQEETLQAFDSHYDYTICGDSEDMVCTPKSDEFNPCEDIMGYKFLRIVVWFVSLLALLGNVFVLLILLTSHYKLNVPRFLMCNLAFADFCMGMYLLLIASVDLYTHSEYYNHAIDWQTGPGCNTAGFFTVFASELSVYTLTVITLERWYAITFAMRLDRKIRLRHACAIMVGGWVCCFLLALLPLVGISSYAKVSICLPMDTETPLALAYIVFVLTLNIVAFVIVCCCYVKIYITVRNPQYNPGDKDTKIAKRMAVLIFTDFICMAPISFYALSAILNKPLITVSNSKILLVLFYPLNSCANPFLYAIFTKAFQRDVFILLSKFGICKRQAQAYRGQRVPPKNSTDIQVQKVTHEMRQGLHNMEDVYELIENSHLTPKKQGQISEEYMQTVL

As to `O=C(O)C(O)[C@H](O)[C@@H](O)[C@H](O)[C@H](O)CO` (stereo partly specified), the outcome in [1], in assay [3], in [4] and in [7] was inactive. Moreover, the Potency entry in assay [2], in assay [5] and in [8] was “inactive” in each case. Also, the activity change, positive = activation in assay [6] was -30.1%.

In the case of `C1CCCCCCCCCCC1`, the activation in [1] was -4.17% [at 19 µM]; in assay [4], 0.351% [at 15.8 µM]. The activity change, negative = cytotoxicity was 3.97% [at 15.8 µM] in [2], 0.456% [at 31.6 µM] in assay [5] and 3.08% [at 15.8 µM] in assay [7]. Besides, the activation (H2AX phosphorylation) in [3] is 1.29% [at 31.6 µM]. Also, in assay [6], the activity change, positive = activation is -0.61% [at 19 µM]. In addition, in [8], the cytotoxicity is -14.8% [at 15.8 µM].

Turning to `NC(=O)c1c(Cl)cccc1Cl`, the compound was called inactive in assay [1], in assay [3], in assay [4] and in assay [7]. Also, the Potency result in assay [2], in [5], in assay [9], in [10] and in assay [8] was “inactive” throughout. Moreover, the activity change, positive = activation in [6] is -1.3%.

For `CCO[Si](C)(OCC)OCC`, the result in [1], in [3], in assay [4] and in [7] was inactive. Besides, the Potency entry in assay [2], in [5], in assay [10] and in assay [8] was “inactive” in each case. In addition, the activity change, positive = activation in assay [6] was 4.4%.

Consider `Cc1ccc(N)cc1[N+](=O)[O-]`, for which the compound was called inactive in [1], in assay [3], in assay [4] and in assay [7]. In addition, the Potency entry in assay [2], in assay [5] and in assay [10] was “inactive” each time.

In the case of `CCCOCC(C)OCC(C)O` (stereo unspecified), the outcome in [1], in [3], in assay [4] and in [7] was inactive. Moreover, the Potency result in assay [2], in [5], in [10] and in assay [8] was “inactive” throughout. Further, the activity change, positive = activation in [6] was 1.4%.

For the compound `CN(C)N=Nc1ccccc1`, the compound was called inactive in assay [1], in assay [3], in [4] and in [7]. Besides, the Potency result in [2], in [5], in [10] and in [8] was “inactive” throughout. Further, the activity change, positive = activation in assay [6] is 9.49%.

Take `C=CCn1c(=O)n([C@@H]2O[C@H](CO)[C@@H](O)[C@H]2O)c2nc(N)[nH]c(=O)c21`: the result in assay [1], in assay [3], in assay [4] and in assay [7] was inactive. Moreover, the Potency entry in assay [2], in [5] and in [10] was “inactive” throughout.

`O=S(=O)(O)c1ccccc1O`: the call in assay [1], in assay [3], in assay [4] and in assay [7] was inactive. Moreover, the Potency result in assay [2], in assay [5], in [10] and in assay [8] was “inactive” each time. The activity change, positive = activation in [6] was -0.0376%.

On to `CCCCCC[C@@H](CCC)C(=O)O`, for which the compound was classed as inactive in assay [1], in assay [3], in assay [4] and in assay [7]. Moreover, the Potency entry in assay [2], in [5] and in assay [10] was “inactive” throughout. In addition, the activity change, positive = activation in assay [6] was -23% [at 42.5 µM].

As to `O=c1[nH]c2ccccc2c(=O)n1CCCl`, the result in assay [1], in [3], in assay [4] and in [7] was inactive. For the same compound, the Potency result in assay [2], in [5] and in [10] was “inactive” throughout. Further, the activity change, positive = activation in assay [6] is -3.42% [at 42.5 µM].

As to `COC(=O)[C@H]1[C@H]2C[C@@H]3c4[nH]c5cc(OC)ccc5c4CCN3C[C@H]2C[C@@H](OC(=O)COc2ccc(OC)cc2)[C@@H]1OC`, the result in assay [1], in [3], in assay [4] and in assay [7] was inactive. The Potency entry in [2], in assay [5] and in assay [10] was “inactive” throughout. The activity change, positive = activation in [6] was -9.01% [at 42.5 µM].

For `COC(=O)CCCCCCCCC(=O)OC`, the result in assay [1], in assay [3], in assay [4] and in assay [7] was inactive. In addition, the Potency entry in assay [2], in assay [5], in [9], in assay [10] and in assay [8] was “inactive” throughout. The activity change, positive = activation in assay [6] is 0.842%.

As for `CCn1c(=O)c2c(nc(/C=C/c3ccc(OC)c(OC)c3)n2C)n(CC)c1=O`, the result in assay [1], in assay [3], in assay [4] and in [7] was inactive. The Potency entry in assay [2], in [5] and in assay [8] was “inactive” in each case. In addition, the Potency in assay [9] is 21.1 µM (active); in assay [10] it was 1.69 µM (active). Further, the activity change, positive = activation in assay [6] is -35.7% [at 42.5 µM].

For `C=CCOCC(O)CS(=O)(=O)O` (stereo unspecified), the compound was called inactive in [1], in assay [3], in assay [4] and in assay [7]. Further, the Potency result in [2], in [5], in assay [10] and in [8] was “inactive” in each case.

Consider `Cn1cnc2c(=O)[nH]c(N)nc21`, for which the compound was classed as inactive in assay [1], in assay [3], in assay [4] and in assay [7]. The Potency result in assay [2], in assay [5], in [10] and in assay [8] was “inactive” throughout.

For the compound `COCCOC(=O)CC#N`, the outcome in assay [1], in [3], in [4] and in assay [7] was inactive. Besides, the Potency entry in assay [2], in assay [5], in assay [10] and in assay [8] was “inactive” throughout.

As to `C=CC(=O)OCCCCCC`, the call in assay [1], in assay [3], in assay [4] and in assay [7] was inactive. Further, the Potency result in [2], in [5], in assay [10] and in assay [8] was “inactive” in each case.

`CCCCNc1ccccc1`: the outcome in [1], in assay [3], in assay [4] and in [7] was inactive. Besides, the Potency entry in assay [2], in [5], in assay [10] and in [8] was “inactive” each time.

As to `CCCCC=O`, the compound was called inactive in assay [1], in [3], in [4] and in [7]. In addition, the Potency entry in assay [2], in assay [5], in assay [10] and in assay [8] was “inactive” throughout.

With `O=C(O)c1ccccc1-c1ccc(C(F)(F)F)cc1`, the call in assay [1], in assay [3], in assay [4] and in assay [7] was inactive. The Potency entry in assay [2], in [5], in assay [10] and in assay [8] was “inactive” throughout.

On to `CC(C)COC(=O)C(C)C`, for which the compound was classed as inactive in assay [1], in assay [3], in [4] and in [7]. Besides, the Potency entry in [2], in [9], in assay [10] and in assay [8] was “inactive” throughout. Further, in assay [6], the activity change, positive = activation was 8.11%.

With `COC(C(=O)O)c1ccccc1` (stereo unspecified), the call in [1], in assay [3], in assay [4] and in assay [7] was inactive. Also, the Potency result in [2], in assay [5], in assay [10] and in assay [8] was “inactive” each time.

On to `OCC(O)[C@@H](O)[C@H](O)[C@H](O)CO[C@H]1O[C@H](CO)[C@@H](O)[C@H](O)[C@H]1O` (stereo partly specified), for which the result in [1], in assay [3], in assay [4] and in assay [7] was inactive. For the same compound, the Potency result in assay [2], in [5], in [10] and in assay [8] was “inactive” in each case.
